# Data taken from article PMC5540273 (PLoS ONE, 2017).
# Tests used:
# Settings in all cases: concentration: 1 μM, replicates: in singlicate; n = 1
# CSF1R = tested on: CSF1R
# CSK = tested on: CSK
# CSNK1A1L = tested on: CSNK1A1L
# CSNK1A1 = tested on: CSNK1A1
# CSNK1D = tested on: CSNK1D
# CSNK1E = tested on: CSNK1E
# CSNK1G1 = tested on: CSNK1G1
# CSNK1G2 = tested on: CSNK1G2
# CSNK1G3 = tested on: CSNK1G3
# CSNK2A1 = tested on: CSNK2A1
# CSNK2A2 = tested on: CSNK2A2
# CTK = tested on: T1, CTK
# T1 construct: gene MATK
# DAPK1 = tested on: DAPK1
# DAPK2 = tested on: DAPK2
# DAPK3 = tested on: DAPK3
# DCAMKL1 = tested on: T2, DCAMKL1
# T2 construct: gene DCLK1
# DCAMKL2 = tested on: T3, DCAMKL2
# T3 construct: gene DCLK2
# DCAMKL3 = tested on: T4, DCAMKL3
# T4 construct: gene DCLK3
# DDR1 = tested on: DDR1
# DDR2 = tested on: DDR2
# 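Also: KINOMEscan kinase panel screen.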
Compound,%Inh (CSF1R) [%],%Inh (CSK) [%],%Inh (CSNK1A1L) [%],%Inh (CSNK1A1) [%],%Inh (CSNK1D) [%],%Inh (CSNK1E) [%],%Inh (CSNK1G1) [%],%Inh (CSNK1G2) [%],%Inh (CSNK1G3) [%],%Inh (CSNK2A1) [%],%Inh (CSNK2A2) [%],%Inh (CTK) [%],%Inh (DAPK1) [%],%Inh (DAPK2) [%],%Inh (DAPK3) [%],%Inh (DCAMKL1) [%],%Inh (DCAMKL2) [%],%Inh (DCAMKL3) [%],%Inh (DDR1) [%],%Inh (DDR2) [%]
COc1cc2ncn(-c3cc(OCc4ccc(S(C)(=O)=O)cc4)c(C(N)=O)s3)c2cc1OC [GW869979],0,0,0,0,0,13,0,10,3,19,0,15,0,0,9,1,19,0,20,2
Cc1cccc(-c2cc(-c3c[nH]nc3-c3ccccn3)ccn2)c1 [GW679395],53,0,2,0,25,10,8,0,6,0,8,0,6,0,16,14,0,13,36,8
Cc1c(Cn2c(C)nn3c(=O)cc(N4CCO[C@H](C)C4)nc23)cccc1C(F)(F)F [GSK2373690],51,0,2,23,25,20,67,0,21,0,0,0,0,0,8,0,17,11,15,2
Nc1n[nH]c2ncc(-c3ccccc3)cc12 [SB-517081],47,0,9,0,30,15,68,0,6,0,11,0,12,0,29,13,13,22,0,23
CCS(=O)(=O)c1ccc(OC)c(Nc2ncc(-c3ccc(F)cc3)o2)c1.Cl [GW591947],0,0,0,0,18,40,13,0,8,0,17,0,0,0,15,9,0,6,0,4
COc1cc2ncn(-c3cc(OCCCc4ccccc4)c(C(N)=O)s3)c2cc1OC [GSK205189],0,0,5,23,1,2,1,2,21,0,3,0,0,26,0,0,17,1,2,3
Nc1ncnc2c1ncn2-c1ccc(Cl)cc1 [AH2635],11,0,12,0,9,46,0,0,17,0,1,0,0,0,0,10,0,0,0,21
CCn1c(-c2nonc2N)nc2ccccc21 [SB-693162/GW549034],0,5,0,6,7,0,0,0,0,21,19,31,13,0,0,0,0,13,0,0
COc1cccc(C2=C(Nc3cccc(C(=O)O)c3)C(=O)NC2=O)c1 [SB-390770],0,0,12,0,0,2,2,0,7,7,19,0,6,0,0,12,0,13,0,6
Cc1cccc(-c2nc(Nc3ccc4c(cnn4C)c3)c3ccccc3n2)n1 [GW876731],29,2,0,0,50,37,18,10,0,0,0,4,0,0,14,0,11,0,3,1
COc1cc(Nc2ccnc3ccc(C(F)(F)F)cc23)cc(OC)c1OC [GW577382],8,3,19,36,21,9,3,0,27,10,62,8,0,4,26,5,0,2,0,23
Nc1n[nH]c2nnc(-c3ccccc3)c(-c3ccccc3)c12 [GW554060],0,0,13,0,0,7,0,0,0,11,0,0,0,0,19,1,0,0,28,22
Cn1c(=O)c(F)c(Nc2ccc(I)cc2F)c2c(=O)n(OC[C@H](O)CO)cnc21,21,20,0,36,12,25,11,20,4,0,0,0,0,0,13,13,20,20,0,25
CCC(=O)c1c(-c2ccccc2)c2cc(Cl)ccc2c(=O)n1Cc1cc(S(C)(=O)=O)n(CC(F)F)n1,10,73,0,0,0,1,0,7,0,0,0,0,0,0,0,19,0,1,18,10
COc1cccc(-n2cnc3c(N)ncnc32)c1 [SKF-97416],7,8,0,31,12,0,0,0,3,0,11,48,15,0,3,0,4,0,0,21
O=C(Nc1n[nH]c2nc(-c3ccccc3)c(Cl)cc12)C1CC1 [SB-734909],28,0,0,0,0,11,0,0,0,31,34,27,9,0,0,16,18,8,17,18
CCC(=O)c1c(-c2ccccc2)c2cc(Cl)ccc2c(=O)n1Cc1cc(S(C)(=O)=O)n(CCC(C)(C)O)n1,16,0,0,31,8,0,21,15,0,17,22,0,16,3,0,15,22,21,14,0
COc1ccc(CNC(=O)NC2CCN(c3ccnc(Nc4ccc(F)cc4)n3)C2)cc1 (stereo not drawn) [GSK1379706],16,5,12,25,29,15,21,0,23,4,12,0,0,14,30,14,60,2,8,63
CCCC(=O)Nc1n[nH]c2ncc(-c3cccc4ccccc34)cc12 [SB-642057],26,0,2,0,37,19,4,0,1,0,0,0,20,0,24,18,0,11,3,0
COc1cc2ncn(-c3cc(OCc4ccncc4Br)c(C(N)=O)s3)c2cc1OC [GW854278],0,6,10,0,8,0,18,0,0,0,18,45,28,18,6,0,2,0,0,0
O=C(Nc1ccc2c(c1)OCO2)NC1CCN(c2ccnc(NCc3ccc(F)cc3)n2)CC1 [GSK1379859],0,0,15,0,0,36,0,0,20,0,22,0,22,0,0,14,0,18,9,0
